Screening data: PubChem BioAssay, National Center for Advancing Translational Sciences (NCATS)
FMDV inh – antivirals against foot and mouth disease virus. AID 1159524. Potency, µM (highest dose often 57.9 µM), for inactives: at the top dose activity change, negative = inhibition, actives largely listed as inhibitors. 410,000 tested, 1.2% active. FMDV antiviral cell-based qHTS; calls by dose curve; tested in HEK293T cells; note: read-out not given here; potency is the fitted concentration of half-maximal effect; nearly all actives have a fitted effect of over 45% in size
HCV inh – HCV inhibition. Potency, µM (top dose mostly 41.8 µM), for the others: at the highest dose activity change, negative = inhibition, actives largely listed as inhibitors. 340,000 tested, 3.4% active. Huh7.5.1 HCVcc-Cre infection, luciferase reporter, 44 h; active = well fitted inhibition curve with a large enough effect; inconclusive = small, poorly fitted or top-dose-only effect, or another doubt; inactive = no such curve, though single readings can be large or run the other way; note: potency is the fitted concentration of half-maximal effect
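HCVcc-Cre virus at an moi near 0.5 was added right after compound to cells cultured 4 h from seeding (1,000 cells/well). Luciferase activity was determined 44 h later, 15 min after substrate addition at RT.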
VACV mCherry inh – inhibitors of vaccinia virus infection (mCherry reporter signal); Vaccinia virus mCherry reporter infection, fluorescence; Potency, µM (highest dose often 36.5 µM), inactives show top-dose activity change, negative = inhibition, usual class: inhibitors; 310,000 tested, 0.63% active; calls by dose curve; tested in A549 cells; note: potency is the fitted concentration of half-maximal effect; nearly all actives have a fitted effect of over 35% in size
HCMV antiviral – inhibitors of human cytomegalovirus. HFF cells, HCMV-luciferase reporter, 72 h; stronger effect = lower value. activity change, negative = inhibition, % at 57.5 µM. 410,000 tested, 4.5% active. AID 1259415; in the data active = activity change below about -60%; inconclusive = no clear call, values can overlap the other calls; inactive = above about -39%
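Cell-based, HFFs, 1000 cells/well, 16 h 37C; cpds in DMSO + HCMV-luc, MOI 1 PFU/cell; 72 h 37C; OneGlo luminescence after 5 min RT; norm. to buffer vs Salinomycin 10uM.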
VACV Venus inh – vaccinia inhibition (Venus reporter). Vaccinia virus Venus reporter expression, fluorescence. Potency, µM (highest dose often 36.5 µM), without a hit: at the highest dose activity change, negative = inhibition, actives largely listed as inhibitors. 330,000 tested, 0.46% active; calls by dose curve; tested in A549 cells; note: potency is the fitted concentration of half-maximal effect; nearly all actives have a fitted effect of over 30% in size
The depositor's hits bear a star; i = inactive; u = inconclusive; x = not tested or not shown. This is a sample that favours compounds with a hit; in the whole collection about 7.3% have one here. % is set by controls: 0 for no effect and ±100 for the full control effect.

SMILES	FMDV inh	HCV inh	VACV mCherry inh	HCMV antiviral	VACV Venus inh
CCN1CCc2nc3sc(C(=O)Nc4cccnc4Cl)c(N)c3cc2C1	-5%	2%	x	u	x
COc1ccc(OCC(=O)N2CCc3c([nH]c4ccccc34)C2c2ccccn2)cc1 (stereo unspecified)	-8%	-28%	-5%	-70*	-13%
CN(Cc1cnc2nc(N)nc(N)c2n1)c1ccc(C(=O)NC(CCC(=O)O)C(=O)O)cc1C(F)(F)F (stereo unspecified)	-29%	u	0.32µM*	-97*	1.1µM*
CN(C)/C=C(/C(=O)c1ccc(Cl)c(Cl)c1)S(C)(=O)=O	-13%	19%	i	-4	-14%
Nc1ccc(/C=C/C(=O)c2ccco2)cc1	53%	-3%	-1%	1	-5%
CCc1nnc(N/N=C/c2ccccc2F)n1N	18%	-2%	u	-80*	u
CCc1nc(N)nc(N)c1-c1ccc(NCCN)c([N+](=O)[O-])c1	-15%	x	u	-78*	4.5µM*
CCOC(=O)[C@]12Cc3ccccc3[C@H]1N(C(C)C)C(=O)c1ccccc12	18µM*	x	u	-105*	u
COc1ccccc1OCCCCCc1c(C)n[nH]c1C	u	u	x	-61*	x
CCOC(=O)C1(c2ccccc2)CCN(CCC(C#N)(c2ccccc2)c2ccccc2)CC1	u	-58%	-5%	-86*	-17%
COc1ccccc1OCC(=O)NNc1c2ccccc2nc2ccccc12	-22%	0.56µM*	x	-92*	x
Cn1cnc2nc(NCCO)nc(NCc3ccccc3)c21	-14%	x	-10%	x	-10%
Cc1ccc(C(C)C)c(OCC(=O)Nc2ccccc2N2CCN(C)CC2)c1	32µM*	u	x	-74*	u
Cc1nn2c3c(cnc2c1-c1ccc(F)cc1)C(=O)CC(c1ccccc1)C3 (stereo unspecified)	u	x	-13%	-24	-8%
COc1ccccc1-c1cc2c(Nc3ccc(N4CCN(C)CC4)cc3)nccc2[nH]1	x	x	x	19	x
Cc1ccnc(SCC(=O)n2c3c(c4ccccc42)CC(C)CC3)n1 (stereo unspecified)	13%	u	-16%	-20	-11%
Cc1c(NC(=O)c2cccc(-c3cc4ccccc4oc3=O)c2)cccc1-c1nc2ncccc2o1	-23%	u	-9%	-68*	-20%
CCCCN(CC)CCNC(=O)c1cc2c(=O)[nH]c3ccc(C)cc3c2s1	-27%	u	-21%	-65*	u
CCO[C@H]1OC(C(=O)NCc2nc3ccccc3[nH]2)=C[C@@H](c2csc3ccccc23)[C@@H]1CCCO	0%	1µM*	11%	33	-19%
COC(=O)C1=C(c2ccc(OC)c(OC)c2)C[C@@H]2CC[C@H]1N2C(=O)NCCOc1ccccc1	-8%	-14%	-16%	-21	-15%
CCC(=O)N1CCc2cc(Br)cc(S(=O)(=O)NCCc3ccccc3Cl)c21	46%	x	-4%	-40	-6%
CC1(C)Oc2ccc3ccc(=O)oc3c2/C(=C/Nc2ccccc2)C1=O	u	10µM*	-1%	u	7%
CCc1cccc(CC)c1NC(=O)C(NS(=O)(=O)c1cccs1)c1ccccc1 (stereo unspecified)	-25%	-2%	-13%	-24	4%
COc1ccc(N2CCN(C(CNC(=O)C(=O)NCc3ccc(F)cc3)c3cccnc3)CC2)cc1 (stereo unspecified)	u	x	i	-8	-18%
COc1ccc(C(=O)c2cn(Cc3ccccc3F)c3cc4c(cc3c2=O)OCCO4)cc1OC	-9%	x	-12%	-28	-12%
SMILES	FMDV inh	HCV inh	VACV mCherry inh	HCMV antiviral	VACV Venus inh
Cc1ccc(CCNC(=O)CN2C(=O)COc3ccc(S(=O)(=O)N4CCC(C)CC4)cc32)cc1	-1%	u	-16%	u	-15%
COC(=O)[C@H]1[C@H](CO)[C@H]2Cn3c(ccc(Br)c3=O)[C@H]2N1C(C)=O	x	x	x	20	x
COC(=O)C1=CN(c2ccc(F)cc2)C=C(C(=O)OC)C1c1ccc(O)cc1	-7%	11µM*	-14%	-25	-11%
CCc1nc(SC)ncc1C(=O)NCc1cccc(Br)c1	-7%	x	-11%	3	-8%
NC(=O)c1cccc(-c2cnc(N)c(C(=O)c3cccnc3)n2)c1	-17%	u	6.3µM*	x	u
Cc1ccc(CSc2nnc(SCC(=O)N/N=C/c3c[nH]c4ccccc34)s2)cc1	6%	-9%	i	-73*	-10%
CCN(CC)S(=O)(=O)c1ccc2c(c1)N(CC(=O)NCCCN1CCN(c3cc(C)ccc3C)CC1)C(=O)CO2	0%	x	u	-99*	-22%
COc1cc(CCCN2CCNC[C@@H]2c2ccccc2)cc(OC)c1OC	5%	15%	-6%	-72*	-25%
Cc1cc(O)c(C(C[N+](=O)[O-])c2ccc(Cl)cc2)c(=O)o1 (stereo unspecified)	-19%	5%	i	-16	-9%
CC(C)[C@@H]1Cc2[nH]c(=S)[nH]c(=O)c2[C@H](C)O1	-20%	x	38%	3	0%
Cc1nnc(C)c2c(C)n(-c3ccc(Cl)c(N)c3)c(C)c12	-22%	u	-5%	-24	-3%
O=[N+]([O-])c1ccccc1S(=O)(=O)NCc1ccccn1	x	x	-23%	x	-14%
CC(C)c1oc(=O)cc2c1[C@@H](O)[C@H]1OC(=O)[C@@]3(C)C[C@@H](O)[C@@H](O)[C@@]2(C)C13 (stereo partly specified)	u	u	u	-98*	2µM*
CC(C)(C)C(=O)Nc1ccc(NC(=O)c2ccco2)nc1	6.3µM*	10%	-8%	-96*	-6%
CCCCN(C)CC(O)Cn1cc(/C=C/C(=O)c2ccc(Br)cc2)c2ccccc21 (stereo unspecified)	-19%	x	-5%	-107*	-18%
Cc1ccccc1S(=O)(=O)N1CCN(c2nc(-c3cccs3)nc3ccccc23)CC1	x	x	i	x	-18%
COC(=O)c1ccccc1-c1cc(C)cc2c1OC(CNC(=O)c1cc(C)n(C)n1)C2 (stereo unspecified)	20%	x	i	x	-10%
C=CCNC(=O)CN1CCC(n2c(C)nc3cc(C(F)(F)F)ccc32)CC1	-4%	6%	-1%	0	-7%
NC(Cc1ccc(Cl)cc1)c1csc(Nc2ncccn2)n1 (stereo unspecified)	-18%	x	10µM*	0	7.9µM*
CN(C)S(=O)(=O)c1cccc(NC(=O)c2cccc(NS(=O)(=O)c3ccccc3)c2)c1	u	13µM*	-22%	-89*	-17%
COc1ccc(OC)c(/C=C(/C#N)c2nc(-c3ccc(-c4ccccc4)cc3)cs2)c1	18%	x	-15%	-25	-13%
CCOc1ccc(C(=O)C2CCN(C(=O)c3ccc([N+](=O)[O-])cc3)CC2)cc1	u	10µM*	x	u	x
CC(=O)C1CC[C@H]2C3CC[C@@H]4CC(O)CC[C@@]4(C)C3CC[C@]12C (stereo partly specified)	-6%	x	-14%	x	-17%
